# Several values for one entry are separate records, joined by “and”; a condition that tells them apart may be missing. Equal values may be shown once. About 83,000 compounds went through this panel and 20% of them were active in at least one assay; those are over-represented in the sample as a whole.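 For each line, cells grew in 96-well plates with the test compound present at a single concentration for 48 hours.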 Activity calls are given as the source filed them. The calls were made as follows: active = growth percent below 10; inactive = the rest.
# Columns and labels:
# Assay in all cases: NCI-60 one-dose screen, 48 h (100 = growth as untreated, 0 = no growth, -100 = all killed)
# Settings in all cases: 10 µM unless noted
# NCI-H23 lung = system: NCI-H23 lung
# NCI-H226 lung = system: NCI-H226 lung
# NCI-H322M lung = system: NCI-H322M lung
# HOP-62 NSCLC = system: HOP-62 NSCLC
# NCI-H460 lung = system: NCI-H460 lung
# HOP-92 NSCLC = system: HOP-92 NSCLC
# NCI-H522 lung = system: NCI-H522 lung
# A549/ATCC NSCLC = system: A549/ATCC NSCLC
# 786-0 renal = system: 786-0 renal
# COLO 205 colon = system: COLO 205 colon
SMILES,growth (NCI-H23 lung),growth (NCI-H226 lung),growth (NCI-H322M lung),growth (HOP-62 NSCLC),growth (NCI-H460 lung),growth (HOP-92 NSCLC),growth (NCI-H522 lung),growth (A549/ATCC NSCLC),growth (786-0 renal),growth (COLO 205 colon)
CCOc1cccc(/C(N)=N/C(N)=N/c2nc3ccccc3s2)c1,66.4% (inactive),78.6% (inactive),91% (inactive),-38.7% (active),70.4% (inactive),105% (inactive),94.3% (inactive),-20% (active),105% (inactive),113% (inactive)
COC(=O)[C@@H](Cc1c[nH]c2ccccc12)NC(=O)CCCCOc1cc(O)c2c(=O)cc(-c3ccccc3)oc2c1,35.2% (inactive),88.8% (inactive),95.8% (inactive),96.2% (inactive),94.4% (inactive),60.6% (inactive),86.7% (inactive),86.7% (inactive),97% (inactive),90.4% (inactive)
CCOC(=O)c1c(NC(=O)c2cccc(C(F)(F)F)c2)sc2c1CCC(=O)C2,16% (inactive),71.8% (inactive),95.1% (inactive),31.8% (inactive),27.9% (inactive),29.9% (inactive),-4% (active),28.9% (inactive),98.4% (inactive),15.8% (inactive)
Fc1ccc(-c2cn3c(-c4c[nH]c5ccc(Br)cc45)csc3n2)cc1,30.4% (inactive),59.8% (inactive),81.4% (inactive),34.8% (inactive),52.9% (inactive),22.2% (inactive),85.1% (inactive),78.6% (inactive),97.2% (inactive),76.9% (inactive)
CCOC(=O)c1c(N)c(C#N)cn1Cc1ccc(Cl)cc1Cl,84.4% (inactive),85.1% (inactive),87.4% (inactive),68.7% (inactive),81.2% (inactive),73.1% (inactive),67.2% (inactive),76.2% (inactive),76.4% (inactive),106% (inactive)
COc1ccc(/C=N/NC(=O)c2c(N)nn(C)c2Nc2ccccc2)cc1Oc1ccccc1,90.4% (inactive),91.9% (inactive),89.4% (inactive),96.5% (inactive),102% (inactive),51.3% (inactive),93.8% (inactive),89.1% (inactive),101% (inactive),117% (inactive)
Cc1cc(=O)oc2cc(OCCCOc3ccc(/C=C/C(=O)Nc4ccc(Br)cc4)cc3)ccc12,67.8% (inactive),77.4% (inactive),94.9% (inactive),85.2% (inactive),9.24% (active),53.5% (inactive),80% (inactive),92.2% (inactive),61.7% (inactive),97.7% (inactive)
O=S(=O)(NCCCNc1nccc(-c2[nH]c(-c3ccccc3)nc2-c2ccc(F)c(O)c2)n1)c1ccc(C(F)(F)F)cc1,70.7% (inactive),48.5% (inactive),95.4% (inactive),62.3% (inactive),16.3% (inactive),71.6% (inactive),18.8% (inactive),41.7% (inactive),48% (inactive),88.3% (inactive)
CCOC(=O)C(=O)Nc1ccc2c(ccn2C(=O)c2cccc(F)c2)c1,95.8% (inactive),97.2% (inactive),93.8% (inactive),95.9% (inactive),100% (inactive),78.9% (inactive),96.1% (inactive),102% (inactive),97.6% (inactive),108% (inactive)
C#CCN(C)CCCOc1ccc(NCc2ccc(/C=C/C(=O)NO)cc2)cc1Cl,-24% (active),-11.7% (active),9.85% (active),3.99% (active),4.27% (active),-27.6% (active),2.32% (active),-3.43% (active),-2.14% (active),-24.4% (active)
CN1CCN(Cc2ccc(/C=N/Nc3ccnc4cc(Cl)ccc34)cc2)CC1,89.2% (inactive),88.4% (inactive),87.5% (inactive),80.5% (inactive),83.1% (inactive),64.3% (inactive),101% (inactive),83.7% (inactive),77.7% (inactive),93.2% (inactive)
O=C(CSc1nc2ccccc2c(=O)n1-c1ccccc1)Nc1ccc(S(=O)(=O)Nc2nccs2)cc1,86.1% (inactive),73.6% (inactive),77% (inactive),80.4% (inactive),85.2% (inactive),89.4% (inactive),26.7% (inactive),84.4% (inactive),66.1% (inactive),103% (inactive)
CN(C)c1ccc(/C=N/Nc2nc(N/N=C/c3ccc(N(C)C)cc3)nc(N3CCCCC3)n2)cc1,96.7% (inactive),102% (inactive),100% (inactive),81.8% (inactive),70.9% (inactive),84% (inactive),96.2% (inactive),78.5% (inactive),88.2% (inactive),83.5% (inactive)
CCCCCCNC(=O)Oc1ccc(/C(=C(/C)c2ccc(OC)cc2)c2ccc(OCCN3CCCCCC3)cc2)cc1,20.4% (inactive),81% (inactive),82.1% (inactive),-9.29% (active),-67.9% (active),63.4% (inactive),82.4% (inactive),45.7% (inactive),24.3% (inactive),-60.5% (active)
O=C(/C=C/c1cccc(F)c1)c1cccc(OCCCOc2cccc(C(=O)/C=C/c3cccc(F)c3)c2)c1,49.2% (inactive),77% (inactive),101% (inactive),132% (inactive),96.1% (inactive),115% (inactive),83.2% (inactive),69.8% (inactive),51% (inactive),82.2% (inactive)
Cc1cc2nc3c4cc(C#N)ccc4n(CCN(C)C)c3nc2cc1C,-35% (active),-21.5% (active),-0.486% (active),4.29% (active),-42.3% (active),-19.1% (active),-52.1% (active),-67.2% (active),6.69% (active),-82.7% (active)
CCOP(=O)(OCC)OC[C@]12CC[C@@H](C)[C@H](C)C1C1=CC[C@@H]3[C@@]4(C)CCCNC(C)(C)[C@@H]4CC[C@@]3(C)[C@]1(C)CC2 (stereo not given in full),31.7% (inactive),62.5% (inactive),81.7% (inactive),65% (inactive),-68.2% (active),34.8% (inactive),57.2% (inactive),18.2% (inactive),14.9% (inactive),-50.7% (active)
C/C(=N\NC(N)=S)c1nnn(-c2ccc([N+](=O)[O-])cc2)c1C,95.4% (inactive),93.1% (inactive),95.3% (inactive),99.4% (inactive),100% (inactive),98.7% (inactive),89.6% (inactive),103% (inactive),103% (inactive),103% (inactive)
O=S(=O)(NCCCNc1nccc(-c2[nH]c(-c3ccccc3)nc2-c2ccc(F)c(O)c2)n1)c1cccc(F)c1,90.4% (inactive),96.7% (inactive),103% (inactive),116% (inactive),78% (inactive),94.6% (inactive),87.5% (inactive),92.4% (inactive),101% (inactive),96.3% (inactive)
COc1ccc2[nH]cc(/C=N/Nc3ccnc4cc(Cl)ccc34)c2c1,-91.8% (active),-78.7% (active),-100% (active),-56.7% (active),-78.1% (active),-91.6% (active),-62.4% (active),-49.2% (active),-92.3% (active),-56.7% (active)
CC(=C(c1ccc(OCCN2CCCC2)cc1)c1ccc(OCCN2CCCC2)cc1)c1ccc(Cl)cc1,60.7% (inactive),80% (inactive),15.6% (inactive),-68.7% (active),-52.2% (active),-1.74% (active),-48.5% (active),-61.8% (active),-85.9% (active),-74.4% (active)
CCCCCCCCCC(=O)NC(C)(C)C(=O)N1CCC[C@H]1C(=O)N[C@@H](CC(C)C)C(=O)N[C@@](C)(CC)C(=O)N[C@@H](CCC(N)=O)C(=O)N[C@H](CCC(N)=O)C(=O)NC(C)(C)C(=O)NC(C)(C)C(=O)N[C@@H](CCC(N)=O)C(=O)N[C@H](CC(C)C)C(=O)N[C@H](CO)CC(C)C,-85.9% (active) and -32.1% (active),-71.3% (active) and -31.6% (active),-88.1% (active) and 18.4% (inactive),-70.9% (active) and -64.1% (active),-83.6% (active) and -71% (active),-91.1% (active) and -43.9% (active),-83.3% (active) and -75.7% (active),-72% (active) and 49.1% (inactive),-82.1% (active) and -64.3% (active),-63% (active) and -63.6% (active)
CN1CCN(Cc2ccc(NC(=O)c3cncc(C#Cc4cnc5ccc(NCCO)nn45)c3)cc2C(F)(F)F)CC1,-40.2% (active),-14% (active),-15% (active),-41.5% (active),-78% (active),-27.1% (active),-75.8% (active),1.34% (active),-17.9% (active),-82.3% (active)
COc1ccc2c(c1)c(-c1nc(N)nnc1-c1c[nH]c3ccccc13)cn2C,47.7% (inactive),37.6% (inactive),57.3% (inactive),44.8% (inactive),14.2% (inactive),54% (inactive),29.9% (inactive),48.4% (inactive),54.5% (inactive),29.3% (inactive)
O=C1/C(=C/c2cc(F)cc(F)c2)Cc2cc3c(cc21)OCO3,62.3% (inactive),52.2% (inactive),41.5% (inactive),58% (inactive),30.3% (inactive),63.4% (inactive),1.49% (active),59.8% (inactive),61% (inactive),-15.2% (active)

# From PubChem BioAssay (NCI)
